Where “and” joins values, the source holds several entries; their conditions need not be identical. Equal entries are not always repeated. Some compounds were tested as several samples or in several runs, with calls that do not always agree. Calls of active or inactive are those of the source. Rule for the calls: active = hit-call score of the fitted dose curve at least 0.9, where 1 is the maximum; inactive = score below 0.9.
Columns and labels:
[1] = target: CCAAT/enhancer-binding protein beta (Homo sapiens) (UniProt P17676); assay: ATG_C_EBP_CIS: Attagene CIS-FACTORIAL HepG2 Assay for human CCAAT/Enhancer Binding Protein (C/EBP) beta (AID 2282927); conditions: HepG2 Attagene cis-factorial transcription factor reporter; actives raise or lower the signal
Outline: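 Endogenous transcription factor activity in human liver HepG2 cells is inferred from induction of a CEBPB-linked reporter mRNA. Exposure lasts 24 h; activity is fitted in both directions relative to DMSO.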

[2] = ATG_CMV_CIS: Attagene CIS-FACTORIAL HepG2 Assay for human CMV (Internal Marker) (AID 2282928); conditions: HepG2 CMV promoter reporter, transcription factor profiling; actives raise or lower the signal;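 note: endpoint acts as a background internal control marker rather than a target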
Outline: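 Fluorescence intensity of RT-PCR-derived reporter fragments, resolved by capillary electrophoresis, gives the signal. HepG2 liver cells bearing transfected cis-element reporters were treated 24 h; activity in either direction was fit relative to DMSO-treated controls.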

[3] = ATG_DR4_LXR_CIS: Attagene CIS-FACTORIAL HepG2 Assay for human Liver X Receptor (LXR), DR4 submotif (AID 2282929); conditions: HepG2 Attagene DR4 cis-reporter, mRNA transcription; actives raise or lower the signal
Outline: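 Cells were transfected with multiple reporter transcription units, exposed to chemicals for 24 hours, then lysed for RNA. Reporter mRNA induction was measured by RT-PCR with capillary electrophoresis detection and fitted in both directions relative to DMSO.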

[4] = target: Aryl hydrocarbon receptor (Homo sapiens) (UniProt P35869); assay: ATG_Ahr_CIS: Attagene CIS-FACTORIAL HepG2 Assay for human Aryl Hydrocarbon Receptor (Ahr) (AID 2282930); conditions: HepG2 AhR cis-factorial reporter transcription; actives raise or lower the signal
Outline: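 Transient MRTU transfection of HepG2 → 24 h compound exposure → total RNA, oligo(dT) RT → PCR, 6-FAM extension, HpaI cut → CE fluorescence. DMSO = baseline; bidirectional curve fit.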

[5] = ATG_AP_1_CIS: Attagene CIS-FACTORIAL HepG2 Assay for human Activator Protein 1 (AP-1) (AID 2282931); conditions: HepG2 Attagene cis-factorial AP-1 reporter mRNA; actives raise or lower the signal
Outline: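 Endogenous transcription-factor activity in human HepG2 liver cells is read through a cis-promoter reporter transcript, sampled 24 h after dosing. Detection uses RT-PCR with capillary electrophoresis; values come from bidirectional fitting relative to DMSO.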

[6] = ATG_AP_2_CIS: Attagene CIS-FACTORIAL HepG2 Assay for human Activator Protein 2 (AP-2) (AID 2282932); conditions: HepG2 AP-2 cis-reporter, Attagene transcription factor profiling; actives raise or lower the signal
Outline: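 Endogenous transcription factor activity is reported through transfected multiplex reporter constructs in HepG2, after 24 h of compound exposure. Transcripts were quantified by RT-PCR and capillary electrophoresis of fluorescent fragments. Bidirectional fit against DMSO.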

[7] = target: Transcription factor E2F1 (Homo sapiens) (UniProt Q01094); assay: ATG_E2F_CIS: Attagene CIS-FACTORIAL HepG2 Assay for human E2F Transcription Factor 1 (AID 2282935); conditions: HepG2 Attagene cis-reporter, E2F reporter RNA transcripts; actives raise or lower the signal
Outline: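 Gain or loss of reporter transcript, fitted against DMSO, reflects E2F1-driven transcription. Transiently transfected HepG2 dosed 24 h before RNA isolation. Quantified by fluorescent RT-PCR products separated by capillary electrophoresis.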

[8] = ATG_E_Box_CIS: Attagene CIS-FACTORIAL HepG2 Assay for human Enhancer Box (E-box) (AID 2282936); conditions: HepG2 E-box cis-reporter transcription, actives raise or lower the signal
Outline: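 E-box-driven reporter transcripts measured in transiently transfected HepG2 after 24 h exposure: RNA reverse-transcribed, PCR-amplified, fluorescently labelled, digested and resolved by capillary electrophoresis. Gain or loss relative to DMSO.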

[9] = ATG_M_61_CIS: Attagene CIS-FACTORIAL HepG2 Assay for M61 Transcription Factor (Internal Marker) (AID 2282937); conditions: HepG2 Attagene CIS-FACTORIAL M61 internal marker reporter; actives raise or lower the signal
Outline: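 Cells were transfected with reporter units under cis-regulatory promoters, treated with chemicals for 24 h, then lysed for RNA. Reporter transcripts were quantified by RT-PCR and capillary electrophoresis, and activity was fitted bidirectionally against DMSO.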

[10] = ATG_EGR_CIS: Attagene CIS-FACTORIAL HepG2 Assay for human Early Growth Response 1 (EGR1) (AID 2282938); conditions: HepG2 Attagene CIS-FACTORIAL EGR reporter mRNA; actives raise or lower the signal
Outline: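 Endogenous TF activity in HepG2 liver cells was gauged through cis-promoter reporter constructs transiently transfected. After 24 h dosing, reporter mRNA was quantified by RT-PCR and capillary electrophoresis, and curves fitted in both directions versus DMSO.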

[11] = ATG_Ets_CIS: Attagene CIS-FACTORIAL HepG2 Assay for human Erythroblast Transformation Specific (ETS) (AID 2282941); conditions: HepG2 ETS cis-reporter transcription, actives raise or lower the signal
Outline: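 Multiplexed reporter transcript profiling: HepG2, 24 h treatment, total RNA to cDNA, PCR, 6-FAM labelling, HpaI cut, capillary electrophoresis. Gain- or loss-of-signal fitted against DMSO.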

[12] = target: Hepatocyte nuclear factor 3-beta (Homo sapiens) (UniProt Q9Y261); assay: ATG_FoxA2_CIS: Attagene CIS-FACTORIAL HepG2 Assay for human Forkhead box A2 (FOXA2) (AID 2282942); conditions: HepG2 cis-reporter transcription factor activity, 24 h; actives raise or lower the signal
Outline: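 Endogenous transcription factor activity was read in HepG2 cells carrying transiently transfected cis-promoter reporter units. After 24 h dosing, reporter mRNA was quantified by RT-PCR and capillary electrophoresis, and values fitted bidirectionally versus DMSO.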

[13] = ATG_FoxO_CIS: Attagene CIS-FACTORIAL HepG2 Assay for human Forkhead box O (FoxO) (AID 2282943); conditions: HepG2 Attagene cis-reporter, FoxO element, mRNA; actives raise or lower the signal
Outline: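 HepG2, transient MRTU transfection (cis element, endogenous TFs). Dose 24 h. TriZol RNA → oligo(dT) RT → PCR → 6-FAM primer extension → HpaI cut → CE. Gain/loss vs DMSO.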

[14] = ATG_GATA_CIS: Attagene CIS-FACTORIAL HepG2 Assay for human GATA Binding Protein (AID 2282944); conditions: HepG2 GATA cis-element reporter, Attagene multiplex mRNA; actives raise or lower the signal
Outline: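 Transfected cis-reporter HepG2 cells were treated with chemicals for 24 hours. Total RNA was then converted to cDNA, amplified with reporter-specific primers and analysed by fluorescent capillary electrophoresis, using DMSO-treated wells as baseline.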

[15] = ATG_GLI_CIS: Attagene CIS-FACTORIAL HepG2 Assay for human Zinc Finger Protein GLI1 (AID 2282945); conditions: HepG2, Attagene cis-factorial reporter mRNA, GLI element; actives raise or lower the signal
Outline: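 Bidirectional curve fits relative to DMSO, using reporter mRNA levels from RT-PCR plus capillary electrophoresis. Cells were HepG2 transiently carrying cis-regulated reporter constructs, harvested 24 h after dosing.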

[16] = ATG_BRE_CIS: Attagene CIS-FACTORIAL HepG2 Assay for human Bone Morphogenetic Protein (BMP) Response Element (BRE) (AID 2282933); conditions: HepG2 BMP response element reporter, Attagene transcription factor profiling; actives raise or lower the signal
Outline: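 A HepG2 multiplex reporter system measured inducible reporter mRNA 24 h post-dosing. Detection: RT-PCR, 6-FAM primer extension, HpaI digestion, capillary electrophoresis. Activity fitted bidirectionally relative to DMSO.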

[17] = ATG_M_19_CIS: Attagene CIS-FACTORIAL HepG2 Assay for M19 Transcription Factor (Internal Marker) (AID 2282939); conditions: HepG2 Attagene CIS-FACTORIAL M19 internal marker reporter; actives raise or lower the signal
Outline: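 Chemical-treated HepG2 (24 h) with MRTU constructs; reporter transcripts detected by fluorescent RT-PCR fragment analysis on capillary electrophoresis. Internal background marker, DMSO as baseline.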

[18] = ATG_ERE_CIS: Attagene CIS-FACTORIAL HepG2 Assay for Estrogen Response Element (ERE) (AID 2282940); conditions: HepG2 ERE cis-reporter, Attagene RNA transcript; actives raise or lower the signal
Outline: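 Human liver cells (HepG2) bearing transiently transfected, promoter-regulated reporter units were exposed 24 h. Reporter mRNA induction was detected by capillary electrophoresis of labelled RT-PCR products and fitted bidirectionally to DMSO.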

[19] = target: Bile acid receptor (Homo sapiens) (UniProt Q96RI1); assay: ATG_IR1_CIS: Attagene CIS-FACTORIAL HepG2 Assay for human Nuclear Receptor Subfamily 1 Group H Member 4 (NR1H4), IR1 submotif (AID 2282946); conditions: IR1 reporter transcription, actives raise or lower the signal
Outline: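 HepG2 cells transiently transfected with multiplexed cis-element reporter units read endogenous transcription factor activity. After 24 h compound exposure, reporter mRNA was quantified by RT-PCR, fluorescent labelling, HpaI digestion and capillary electrophoresis; bidirectional fitting versus DMSO baseline.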

[20] = target: Retinoic acid receptor alpha (Homo sapiens) (UniProt P10276); assay: ATG_DR5_RAR_CIS: Attagene CIS-FACTORIAL HepG2 Assay for human Retinoic Acid Receptor Alpha (RARE), DR5 submotif (AID 2282934); conditions: HepG2 Attagene cis-factorial RARE DR5 reporter, mRNA; actives raise or lower the signal;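 note: reporter responds to endogenous RAR alpha beta and gamma in HepG2 not RARA alone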
Outline: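 Transient MRTU transfection of HepG2; 24 h compound treatment; TriZol RNA, oligo(dT) RT, PCR, FAM labelling, capillary electrophoresis. Bidirectional fit vs DMSO. Endogenous TF activity at DR5 RARE.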

Measured: AC50

Hepatocyte nuclear factor 3-beta (Homo sapiens), sequence (Q9Y261 whole entry, looked up): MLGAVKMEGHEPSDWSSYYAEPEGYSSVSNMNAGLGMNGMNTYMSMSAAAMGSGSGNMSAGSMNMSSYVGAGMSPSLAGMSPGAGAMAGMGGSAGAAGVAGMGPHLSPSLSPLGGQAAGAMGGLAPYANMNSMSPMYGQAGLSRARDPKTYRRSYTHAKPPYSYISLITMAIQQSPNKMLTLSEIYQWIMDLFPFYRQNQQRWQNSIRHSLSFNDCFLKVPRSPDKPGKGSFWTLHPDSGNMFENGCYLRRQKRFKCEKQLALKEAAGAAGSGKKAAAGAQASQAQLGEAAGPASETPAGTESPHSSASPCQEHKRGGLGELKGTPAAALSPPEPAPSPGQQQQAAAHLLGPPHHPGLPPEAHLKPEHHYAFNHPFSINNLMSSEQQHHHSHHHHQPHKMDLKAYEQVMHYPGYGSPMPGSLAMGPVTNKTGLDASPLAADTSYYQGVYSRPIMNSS
Bile acid receptor (Homo sapiens), sequence (Q96RI1 whole entry, looked up): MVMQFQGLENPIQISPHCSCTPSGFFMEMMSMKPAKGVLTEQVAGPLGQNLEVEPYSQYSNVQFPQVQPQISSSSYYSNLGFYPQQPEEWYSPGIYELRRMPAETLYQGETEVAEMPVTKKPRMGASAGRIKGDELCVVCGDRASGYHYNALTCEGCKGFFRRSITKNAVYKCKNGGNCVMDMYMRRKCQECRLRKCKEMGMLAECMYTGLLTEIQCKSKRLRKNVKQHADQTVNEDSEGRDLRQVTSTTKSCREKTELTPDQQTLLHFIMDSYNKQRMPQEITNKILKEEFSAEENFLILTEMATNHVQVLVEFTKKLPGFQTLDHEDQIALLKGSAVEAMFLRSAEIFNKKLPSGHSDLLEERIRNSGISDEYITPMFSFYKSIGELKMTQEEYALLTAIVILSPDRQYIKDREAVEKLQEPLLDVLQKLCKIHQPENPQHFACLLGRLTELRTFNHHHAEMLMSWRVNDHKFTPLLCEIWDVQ
Transcription factor E2F1 (Homo sapiens), sequence (Q01094 whole entry, looked up): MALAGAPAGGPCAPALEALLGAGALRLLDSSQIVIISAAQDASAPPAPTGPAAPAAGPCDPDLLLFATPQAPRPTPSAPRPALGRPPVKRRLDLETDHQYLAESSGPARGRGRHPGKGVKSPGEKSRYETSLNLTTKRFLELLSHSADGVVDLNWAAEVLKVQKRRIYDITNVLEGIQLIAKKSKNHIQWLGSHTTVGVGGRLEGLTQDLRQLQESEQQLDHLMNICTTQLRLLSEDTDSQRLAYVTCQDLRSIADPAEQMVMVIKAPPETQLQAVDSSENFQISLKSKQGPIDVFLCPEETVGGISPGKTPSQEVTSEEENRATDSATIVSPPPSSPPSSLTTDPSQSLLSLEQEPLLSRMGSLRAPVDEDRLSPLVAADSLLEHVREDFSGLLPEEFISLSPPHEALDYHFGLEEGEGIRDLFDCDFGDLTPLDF
Aryl hydrocarbon receptor (Homo sapiens), sequence (P35869 whole entry, looked up): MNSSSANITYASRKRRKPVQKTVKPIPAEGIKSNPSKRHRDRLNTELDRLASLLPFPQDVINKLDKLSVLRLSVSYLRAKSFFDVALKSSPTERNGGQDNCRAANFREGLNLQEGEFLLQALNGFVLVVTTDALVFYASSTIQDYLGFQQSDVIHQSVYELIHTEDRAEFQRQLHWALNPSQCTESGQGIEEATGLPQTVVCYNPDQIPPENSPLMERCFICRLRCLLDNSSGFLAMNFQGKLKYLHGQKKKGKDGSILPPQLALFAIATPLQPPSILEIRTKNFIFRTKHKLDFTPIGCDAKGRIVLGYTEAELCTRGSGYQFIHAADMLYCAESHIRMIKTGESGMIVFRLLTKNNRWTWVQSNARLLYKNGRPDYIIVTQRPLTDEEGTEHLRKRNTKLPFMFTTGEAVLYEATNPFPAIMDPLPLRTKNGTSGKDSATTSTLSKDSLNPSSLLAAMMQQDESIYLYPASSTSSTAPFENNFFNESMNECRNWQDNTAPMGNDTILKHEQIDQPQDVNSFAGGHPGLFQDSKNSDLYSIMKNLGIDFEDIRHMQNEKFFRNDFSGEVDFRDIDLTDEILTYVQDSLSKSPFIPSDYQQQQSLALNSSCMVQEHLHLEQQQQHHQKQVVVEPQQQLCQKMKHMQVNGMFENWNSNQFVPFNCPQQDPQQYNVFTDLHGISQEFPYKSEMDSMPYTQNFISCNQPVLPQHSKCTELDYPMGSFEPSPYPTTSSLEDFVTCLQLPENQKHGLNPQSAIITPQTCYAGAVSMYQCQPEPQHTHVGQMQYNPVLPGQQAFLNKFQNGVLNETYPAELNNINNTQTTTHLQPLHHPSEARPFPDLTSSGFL
CCAAT/enhancer-binding protein beta (Homo sapiens), sequence (P17676 whole entry, looked up): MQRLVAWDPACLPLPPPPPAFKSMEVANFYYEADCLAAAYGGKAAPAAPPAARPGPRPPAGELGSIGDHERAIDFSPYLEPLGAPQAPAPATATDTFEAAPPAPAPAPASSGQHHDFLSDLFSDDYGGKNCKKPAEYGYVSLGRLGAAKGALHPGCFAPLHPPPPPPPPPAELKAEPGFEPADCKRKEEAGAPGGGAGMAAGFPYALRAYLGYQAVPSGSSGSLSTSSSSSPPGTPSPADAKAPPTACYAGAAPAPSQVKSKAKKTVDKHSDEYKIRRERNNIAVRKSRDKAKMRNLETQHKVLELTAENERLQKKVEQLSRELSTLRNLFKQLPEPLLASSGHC
Retinoic acid receptor alpha (Homo sapiens), sequence (P10276 whole entry, looked up): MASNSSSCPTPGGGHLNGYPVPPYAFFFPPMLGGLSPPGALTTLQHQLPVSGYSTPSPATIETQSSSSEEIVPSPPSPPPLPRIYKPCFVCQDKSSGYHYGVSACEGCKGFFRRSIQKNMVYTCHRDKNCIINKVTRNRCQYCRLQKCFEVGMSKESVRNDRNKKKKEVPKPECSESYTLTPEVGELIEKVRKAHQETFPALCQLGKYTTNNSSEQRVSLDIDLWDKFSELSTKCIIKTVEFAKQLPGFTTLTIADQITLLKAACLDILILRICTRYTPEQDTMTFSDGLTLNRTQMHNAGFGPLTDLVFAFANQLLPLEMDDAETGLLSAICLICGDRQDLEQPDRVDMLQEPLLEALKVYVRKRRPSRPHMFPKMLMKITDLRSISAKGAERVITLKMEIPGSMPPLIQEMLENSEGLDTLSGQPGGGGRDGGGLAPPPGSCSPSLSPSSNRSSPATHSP

Nc1cccc2ccccc12
inactive: [1] | [2] | [5] | [6] | [7] | [9] | [10] | [11] | [12] | [13] | [14] | [15]
active: [3] 154 µM | [4] 5.16 µM | [8] 32.1 µM

C[C@H]1O[C@@H](O[C@H]2[C@@H](O)C[C@H](O[C@H]3[C@@H](O)C[C@H](O[C@H]4CC[C@@]5(C)[C@H](CC[C@@H]6[C@@H]5CC[C@]5(C)[C@@H](C7=CC(=O)OC7)CC[C@]65O)C4)O[C@@H]3C)O[C@@H]2C)C[C@H](O)[C@@H]1O
inactive: [2] | [16] | [7] | [8] | [9] | [17] | [18] | [12] | [15] | [19]
active: [1] 2.99 µM | [3] 0.0564 µM | [5] 13.6 µM | [6] 0.141 µM | [10] 0.65 µM | [11] 0.0564 µM | [13] 0.472 µM | [14] 0.131 µM

O=C(CCl)CCl
active: [2] 54 µM | [3] 23.3 µM | [6] 33.4 µM | [8] 30.1 µM | [10] 48.8 µM | [13] 46.3 µM
inactive: [1] | [4] | [5] | [7] | [9] | [18] | [12] | [14] | [15]

CCCCP(CCCC)CCCC
inactive: [1] | [2] | [3] | [4] | [5] | [6] | [7] | [8] | [9] | [10] | [17] | [11] | [12] | [13] | [14] | [15] | [19]

CCOP(OCC)OCC
inactive: [1] | [2] | [3] | [4] | [5] | [6] | [7] | [8] | [9] | [10] | [17] | [18] | [11] | [12] | [13] | [14] | [15] | [19]

ClCc1ccccn1
inactive: [1] | [2] | [3] | [5] | [6] | [7] | [8] | [9] | [10] | [17] | [12] | [13] | [14] | [15]
active: [4] 76 µM

COc1cc(-c2ccc(N)c(OC)c2)ccc1N
active: [1] 14.8 µM and 36.5 µM | [2] 10.5 µM and 27.8 µM | [20] 2.98 µM and 19.8 µM | [8] 43.2 µM | [10] 27.9 µM | [11] 100 µM
inactive: [3] | [5] | [6] | [16] | [7] | [8] | [9] | [10] | [17] | [11] | [12] | [13] | [15]

Nc1ccc(-c2ccc(N)c(Cl)c2)cc1Cl
active: [2] 2.15 µM | [4] 6.23 µM | [18] 3.86 µM
inactive: [1] | [3] | [5] | [6] | [7] | [8] | [9] | [10] | [17] | [11] | [12] | [13] | [14] | [15]

CCOC(=O)/C=C(C)/C=C/C[C@@H](C)CCCC(C)C
active: [1] 179 µM | [2] 132 µM | [3] 53.5 µM | [5] 100 µM | [6] 46.9 µM | [7] 180 µM | [8] 106 µM | [10] 158 µM | [17] 157 µM | [15] 149 µM | [19] 41 µM
inactive: [9] | [11] | [12] | [13]

— PubChem BioAssay (EPA / NIEHS)
